Inconclusive results are not listed. The source made the active and inactive calls. Calls come from the whole dose curve; as a rule, active = well fitted cell-killing curve with a large enough effect; inconclusive = small, poorly fitted or top-dose-only effect, or effect the other way; inactive = no such curve, though single readings can be large or run the other way.
Experiment: Quantitative High-Throughput drug screen in 47 multiple myeloma cell lines against the NCATS MIPE library collection: Delta47_JCRB cell viability assay (AID 1918925; note: nearly all actives have a fitted effect of over 45% in size)
Conditions: Delta47 myeloma viability, CellTiter-Glo ATP, 48 h; series mostly up to 45.8 µM
Source text: PI: Beverly A. Mock Ph.D.
Laboratory of Cancer Biology and Genetics,
Center for Cancer Research, National Cancer Institute,
National Institute of Health, Bethesda, Maryland
Drug resistance and disease progression are common in multiple myeloma (MM) patients, underscoring the need for new therapeutic combinations. […] We hypothesized that effective combinations would reduce MYC expression and enhance p16 activity. […] These preclinical data identify potentially useful drug combinations for evaluation in drug-resistant MM and reveal potential mechanisms of combined drug sensitivity.
Described herein is the primary MIPE qHTS used to cherrypick compounds. Validated compounds were then further tested for potential synergistic activiy.
[1] Peat TJ, Gaikwad SM, Dubois W, Gyabaah-Kessie N, Zhang S, Gorjifard S, Phyo Z, Andres M, Hughitt VK, Simpson RM, Miller MA, Girvin AT, Taylor A, Williams D, D'Antonio N, Zhang Y, Rajagopalan A, Flietner E, Wilson K, Zhang X, Shinn P, Klumpp-Thomas C, McKnight C, Itkin Z, Chen L, Kazandijian D, Zhang J, Michalowski AM, Simmons JK, Keats J, Thomas CJ, Mock BA. Drug combinations identified by high-throughput screening promote cell cycle transition and upregulate Smad pathways in myeloma. Cancer Lett. 2023 Aug 1;568:216284. doi: 10.1016/j.canlet.2023.216284. Epub 2023 Jun 24. PMID: 37356470; PMCID: PMC10408729.
SEQUENCE No. (e.g., 1, 2, 3, etc.); […] (e.g., Cells, Incubation, Reagent, etc.); VALUE and DESCRIPTION.
1; Cells; 5 uL; white, solid bottom 1536-well Greiner assay plate.
2; Compounds; 23 nL; Kalypsis pin tool (Wako USA) equipped with a 1536-well pin head to transfer to the assay plates.
3; Incubation; 48 hours; 37C incubation.
4; Reagent;5uL; CellTiter Glo (Promega).
5; Detector; 425V; Luminescence; Viewlux PerkinElmer.
NOTES (numbers refer to Sequence numbers above)
1. The cell-based screening methods employed in this study were like those previously published. Briefly, the corresponding myeloma cell lines were screened in 1,536-well plates with 500 cells, 5-uL per well for inhibition of cell viability (assessed by measuring ATP levels with CellTiterGlo).
2. NCATS MIPE 4.0 library of approved and investigational drugs were added using the Kalypsis pin tool. Wells treated with DMSO only for 100% viability and media only wells for 0% viability were used as controls.
3. The assay plates were covered and incubated for 48 hours in a 37C, 5% CO2 incubator with controlled humidity.
4. After 48 hours, CellTilter-GloTM luminescent substrate mix (Promega) reagent was added to the assay plate and plates we incubated for 5 min at room temperature.
5. Signal was measured as median relative luminescence units on a ViewLux (PerkinElmer) multiplate reader.
[1] Heske CM, Davis MI, Baumgart JT, Wilson K, Gormally MV, Chen L, Zhang X, Ceribelli M, Duveau DY, Guha R, Ferrer M, Arnaldez FI, Ji J, Tran HL, Zhang Y, Mendoza A, Helman LJ, Thomas CJ. Matrix Screen Identifies Synergistic Combination of PARP Inhibitors and Nicotinamide Phosphoribosyltransferase (NAMPT) Inhibitors in Ewing Sarcoma. Clin Cancer Res. 2017 Dec 1;23(23):7301-7311. doi: 10.1158/1078-0432.CCR-17-1121. Epub 2017 Sep 12. PMID: 28899971; PMCID: PMC6636827.
With COc1cc2c(cc1OC)C1CC(=O)C(CC(C)C)CN1CC2 (stereo not given) the Potency was “inactive”. With N=C(N=C(N)N)N1CCOCC1 the Potency was “inactive”. In the case of CCN(CC)CCOc1ccc(Cc2ccccc2)cc1, the Potency is reported as “inactive”. With CCN(CC)CCOc1ccc(Nc2ncc3cc(-c4c(Cl)cccc4Cl)c(=O)n(C)c3n2)cc1 the Potency was 1.32 µM (active). With O=C(CCc1ccc(O)cc1)c1c(O)cc(O)cc1O the Potency was 0.118 µM (active). With NC(=NCc1ccccc1)NC(=O)c1nc(Cl)c(N)nc1N the Potency was 6.62 µM (active). In the case of COc1cc2c(N3CCN(C(=O)Nc4ccc(OC(C)C)cc4)CC3)ncnc2cc1OCCCN1CCCCC1, the Potency is reported as 8.33 µM (active). For O=C1CCc2ccc(OCCCCN3CCN(c4cccc(Cl)c4Cl)CC3)cc2N1, the Potency was 23.5 µM (active). For NC(=O)Cc1cccc(C(=O)c2ccccc2)c1N, the Potency was “inactive”. In the case of CC(C)[C@H](N)C(=O)OCCOCn1cnc2c(=O)[nH]c(N)nc21, the Potency is reported as “inactive”. For CCC(C)(Oc1ccc(C2(c3ccc(OC(C)(CC)C(=O)O)cc3)CCCCC2)cc1)C(=O)O (stereo not given), the Potency was “inactive”. With CCN(CC)C(=S)SSC(=S)N(CC)CC the Potency was 0.0118 µM (active). For COc1c2occc2cc2ccc(=O)oc12, the Potency was “inactive”. With CCCOc1ccc2nc(NC(=O)OC)[nH]c2c1 the Potency was 0.0118 µM (active). In the case of CC1Cc2ccccc2N1NC(=O)c1ccc(Cl)c(S(N)(=O)=O)c1 (stereo not given), the Potency is reported as “inactive”. In the case of CC(C)c1ccc2c(c1)c(SC(C)(C)C)c(CC(C)(C)C(=O)O)n2Cc1ccc(Cl)cc1, the Potency is reported as 26.4 µM (active). In the case of Cc1ccc(C)c(OCCCC(C)(C)C(=O)O)c1, the Potency is reported as 16.6 µM (active). For Cc1ccc(NC(=O)c2ccc(CN3CCN(C)CC3)cc2)cc1Nc1nccc(-c2cccnc2)n1, the Potency was 20.9 µM (active). With CN(C)c1ccc2nc3ccc(=[N+](C)C)cc-3sc2c1 the Potency was 6.62 µM (active). In the case of CC1=C(C(=O)O)N2C(=O)[C@@H](NC(=O)[C@H](N)C3=CCC=CC3)[C@H]2SC1, the Potency is reported as “inactive”. For c1ccc2[nH]c(-c3cscn3)nc2c1, the Potency was “inactive”. With Cc1ccc(C(=O)c2cc(O)c(O)c([N+](=O)[O-])c2)cc1 the Potency was 26.4 µM (active). For CCCCCCCCOc1ccccc1C(=O)Nc1ccc(C(=O)OCC[N+](C)(CC)CC)cc1, the Potency was 18.7 µM (active). For Cc1cccc(CN2CCN(C(c3ccccc3)c3ccc(Cl)cc3)CC2)c1 (stereo not given), the Potency was 8.33 µM (active). In the case of Cc1cc(C2CCCCC2)n(O)c(=O)c1, the Potency is reported as 6.62 µM (active). In the case of CN(c1nccc(=O)[nH]1)C1CCN(c2nc3ccccc3n2Cc2ccc(F)cc2)CC1, the Potency is reported as 4.69 µM (active). For O=C(c1ccccc1)c1ccc2n1CCC2C(=O)O (stereo not given), the Potency was 9.35 µM (active). With CC(C)Oc1ccc2c(=O)c(-c3ccccc3)coc2c1 the Potency was “inactive”. For Nc1cccc2c1CN(C1CCC(=O)NC1=O)C2=O (stereo not given), the Potency was “inactive”. For CC1(C)C(=O)N(CCN2CCC(C(=O)c3ccc(F)cc3)CC2)c2ccccc21, the Potency was 16.6 µM (active). For CN(C)[C@@H](CCOc1cccc2ccccc12)c1ccccc1, the Potency was 18.7 µM (active). With CN(C)C(=O)[C@H](O)[C@H](Cc1ccccc1)NC(=O)c1cc2cc(Cl)ccc2[nH]1 the Potency was 4.18 µM (active). In the case of NCCCCNCCCN, the Potency is reported as 23.5 µM (active). In the case of CC(C)[N+]1(C)[C@@H]2CC[C@H]1CC(OC(=O)C(CO)c1ccccc1)C2 (stereo not given in full), the Potency is reported as “inactive”. With O=c1cc(N2CCOCC2)oc2c(-c3ccccc3)cccc12 the Potency was 1.48 µM (active). In the case of COC1=C(OC)C(=O)C(CCCCCCCCCCO)=C(C)C1=O, the Potency is reported as 18.7 µM (active). For O=C(O)c1cn(-c2ccc(F)cc2)c2cc(N3CCNCC3)c(F)cc2c1=O, the Potency was “inactive”. With O=C1c2c(O)cc(O)cc2OC(c2ccc(O)c(O)c2)C1O (stereo not given) the Potency was “inactive”. With NS(=O)(=O)c1cc(C(=O)O)c(NCc2ccco2)cc1Cl the Potency was “inactive”. With Cc1cc2cc3c(C)cc(=O)oc3c(C)c2o1 the Potency was 20.9 µM (active).

Source: PubChem BioAssay (NCATS)
Potency is the fitted concentration of half-maximal effect.
